From PubChem BioAssay (NCATS) come the findings set out here.

A number with no mark means an inactive call.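 The calls were made as follows, unless noted: active = compounds whose dose series gives a full or clear partial fitted curve of increased nuclear translocation; inconclusive = weak partial curve or effect only at the top dose; inactive = no dose-dependent translocation response.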 Inconclusive results are not listed.

Test system in the first assay: not listed separately
Briefly: Stat Signaling Pathway (AID 446; active = well fitted curve in either direction with a large enough effect, not every such curve was filed as active;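 also: ME-180 cervical cancer cells given 40 pM IL-6 alongside compound; SIE-controlled beta-lactamase reporter measured as 460/530 nm FRET emission ratio; % is scaled to controls: 0 for no effect and ±100 for the full control effect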). Particulars: ME-180 (cervical carcinoma) SIE beta-lactamase reporter, IL-6 stimulated, 5 h; at 17.2 µM (top of the series) unless noted. An outline of the steps:
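ME-180 SIE-bla cells; overnight plating; cpd + IL-6 40 pM, 5 h, 37 C; LiveBLAzer 2.5 h RT; 460/530 nm emission ratio. Normalized to 300 pM IL-6 and 125 nM JAK inhibitor controls.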
Regarding `CC(=O)N1CCC2(CC1)C(C#N)=C(N)Oc1n[nH]c(C(F)(F)F)c12`, the activity, negative = inhibition was 5.71%.

With `COC(=O)C(NC(=O)c1ccco1)(Nc1ccc(Br)cn1)C(F)(F)F` (stereo not given), the activity, negative = inhibition was -13%.

`C=CCOc1ccc(/C(O)=C2/C(=O)C(=O)N(CCCN3CCOCC3)C2c2ccccc2)cc1` (stereo not given): the activity, negative = inhibition is -5.01%.

As to `C=C(Br)Cn1c(CCCC)nc2ccccc21`, the activity, negative = inhibition is 4.16%.

Regarding `CC(C)(C)c1ccc(C(=O)C=[N+]=[N-])cc1`, the activity, negative = inhibition is 4.94%.

With `CSc1nc(N)nc(SCC(=O)OC(C)C)c1C#N`, the activity, negative = inhibition is -5.26%.

On to `CCCOc1ccc(N2C(=O)CC(N(CCC)C(=O)CCC(=O)O)C2=O)cc1` (stereo not given), for which the activity, negative = inhibition was 6.31%.

For the compound `COc1ccc(Oc2nc3c(c(=O)n(C)c(=O)n3C)n2Cc2cccc(OC)c2)cc1`, the activity, negative = inhibition is -2.94%.

As for `CCOC(=O)CCNc1n[nH]c(=O)[nH]c1=O`, the activity, negative = inhibition was -2.32%.

Regarding `Nc1nc2n(n1)C(c1ccc(F)cc1)CC(c1ccc(F)cc1)N2` (stereo not given), the activity, negative = inhibition was 5.35%.

Consider `COc1ccccc1N1CCN(CCOc2c(OC)cccc2OC)CC1`, for which the activity, negative = inhibition is 2.04%.

Take `CC1(C)CC(=O)C2=C(C1)OC(N)=C(C#N)[C@@]21C(=O)N(CC(N)=O)c2ccccc21`: the activity, negative = inhibition was -18.4%.

As to `CC1(c2ccco2)NC(=O)NC1=O` (stereo not given), the activity, negative = inhibition was 5.48%.

For the compound `COC(=O)c1cc(Br)c(=O)n(Cc2ccco2)c1`, the activity, negative = inhibition is -3.41%.

Take `CCc1cc2c(=O)c(-c3cscn3)coc2c(CN(C)C)c1O`: the activity, negative = inhibition is 10.5%.

On to `COc1cc(C)nc(Oc2ccc(OCCOc3ccc(C)cc3)nn2)n1`, for which the activity, negative = inhibition was -5.96%.

Take `Cc1cc(=O)oc(C)c1C(=O)NCCC1=CCCCC1`: the activity, negative = inhibition was 2.06%.

`O=C(CC(c1ccco1)S(=O)(=O)c1ccccc1)c1ccc(F)cc1` (stereo not given): the activity, negative = inhibition is -7.8%.

Turning to `COc1ccc(-c2nn3c(-c4ccccn4)nnc3s2)cc1OC`, the activity, negative = inhibition is -2.76%.

Turning to `Nc1nc(NC(=O)Cc2ccccc2)nn1-c1ccccc1`, the activity, negative = inhibition was 4.24%.

As for `CSc1nc2[nH]c3c(c2c2nncn12)CC(C)(C)OC3`, the activity, negative = inhibition is 7.21%.

As to `Cn1c(=O)[nH]c2cc(Cl)cnc21`, the activity, negative = inhibition is 5.04%.

In the case of `CCCOc1ccc(C2/C(=C(/O)c3ccccc3)C(=O)C(=O)N2CCCN(C)C)cc1OC` (stereo not given), the activity, negative = inhibition was 10.3%.

Regarding `CCCc1cc(NCCN2CCOCC2)n2c(nc3ccccc32)c1C#N`, the activity, negative = inhibition was -2.52%.

As to `CCNc1sc(C(=O)c2cccs2)c(N)c1C#N`, the activity, negative = inhibition is -7.29%.

Consider `O=C1C2ON(c3ccccc3)C(c3ccncc3)C2C(=O)N1c1ccc(Br)cc1` (stereo not given), for which the activity, negative = inhibition was -10.2%.

For the compound `CC1=CC=CN2CC(O)CN=C12` (stereo not given), the activity, negative = inhibition is 3.52%.

For the compound `CCOC(=O)CNC(=O)CNC(=O)c1ccc(OCC(C)C)cc1`, the activity, negative = inhibition was -1.49%.

In the case of `Cc1cc(=O)oc(C)c1C(=O)NCCc1ccccc1`, the activity, negative = inhibition was 14.6%.

As for `Cc1ccc(N2CN=c3s/c(=C\c4cccnc4)c(=O)n3C2)cc1`, the activity, negative = inhibition is -5.47%.

With `Cn1c(=O)c2c(nc(OCc3cccnc3)n2Cc2ccccc2)n(C)c1=O`, the activity, negative = inhibition was -1.88%.

In the case of `CCNC(=O)COn1c(SCC(=O)NCC)nc2ccccc2c1=O`, the activity, negative = inhibition was 8.5%.

In the case of `COc1ccc(C2=CC(c3cccc(OC)c3)n3nnnc3N2)cc1` (stereo not given), the activity, negative = inhibition was -2.84%.

As for `CN1C(=S)SC(N(O)C(=O)Nc2ccccc2)C1(C)C` (stereo not given), the activity, negative = inhibition is 2.19%.

Take `COc1cc(C(=O)Nc2nccs2)cc(OC)c1OC`: the activity, negative = inhibition was -9.15%.

As to `COc1ccc(OC)c(C2=Nn3c(nnc3-c3ccco3)SC2)c1`, the activity, negative = inhibition was -6.07%.

In the case of `COc1ccccc1-n1c(N)c(C(=O)NCC2CCCO2)c2nc3ccccc3nc21` (stereo not given), the activity, negative = inhibition was -0.0521%.

Consider `C=CCNc1nc(-c2cccc(OC)c2O)nc2ccccc12`, for which the activity, negative = inhibition is -11.9%.

On to `Cc1nc(NCc2ccccc2)c(C(N)=O)c2c1COC(C)(C)C2`, for which the activity, negative = inhibition was 6.9%.

Take `CCCOc1cccc(C2/C(=C(/O)c3ccc(F)cc3)C(=O)C(=O)N2CCN(C)C)c1` (stereo not given): the activity, negative = inhibition is -0.187%.

The target of the next assay is Glucocorticoid receptor (Homo sapiens) (UniProt P04150). Kind of assay: GR-GFP Redistribution (AID 450). Also: potency is read from the fitted curve at half-maximal effect. Particulars: U2OS GR-GFP nuclear translocation, laser cytometry, 2 h; series mostly up to 20.6 µM.
Chain of Glucocorticoid receptor (Homo sapiens) (P04150 whole entry, looked up): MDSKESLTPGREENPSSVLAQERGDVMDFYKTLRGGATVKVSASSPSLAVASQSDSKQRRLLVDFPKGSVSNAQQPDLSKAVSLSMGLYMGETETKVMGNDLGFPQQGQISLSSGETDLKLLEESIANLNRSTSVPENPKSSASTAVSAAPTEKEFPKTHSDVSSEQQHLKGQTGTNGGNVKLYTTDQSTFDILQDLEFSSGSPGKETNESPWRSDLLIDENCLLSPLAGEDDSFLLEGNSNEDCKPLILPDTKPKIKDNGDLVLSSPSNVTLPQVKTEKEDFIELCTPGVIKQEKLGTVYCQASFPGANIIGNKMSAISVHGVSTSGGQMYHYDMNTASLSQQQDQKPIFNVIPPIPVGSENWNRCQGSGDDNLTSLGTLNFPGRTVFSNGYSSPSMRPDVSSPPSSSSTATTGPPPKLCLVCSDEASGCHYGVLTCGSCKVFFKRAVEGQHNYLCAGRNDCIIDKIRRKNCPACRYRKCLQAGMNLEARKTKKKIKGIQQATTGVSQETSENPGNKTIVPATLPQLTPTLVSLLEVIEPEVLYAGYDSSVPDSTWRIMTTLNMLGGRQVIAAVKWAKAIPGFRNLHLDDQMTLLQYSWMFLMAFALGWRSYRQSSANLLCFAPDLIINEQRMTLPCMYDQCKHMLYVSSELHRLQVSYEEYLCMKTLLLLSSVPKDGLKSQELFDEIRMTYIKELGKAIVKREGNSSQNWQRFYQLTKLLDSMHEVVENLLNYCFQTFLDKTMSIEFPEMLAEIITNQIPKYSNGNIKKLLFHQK
On to `CC(=O)N1CCC2(CC1)C(C#N)=C(N)Oc1n[nH]c(C(F)(F)F)c12`, for which the Potency is over 20.6 µM.

As to `COC(=O)C(NC(=O)c1ccco1)(Nc1ccc(Br)cn1)C(F)(F)F` (stereo not given), the Potency was over 20.6 µM.

`C=CCOc1ccc(/C(O)=C2/C(=O)C(=O)N(CCCN3CCOCC3)C2c2ccccc2)cc1` (stereo not given): the Potency is over 20.6 µM.

Take `C=C(Br)Cn1c(CCCC)nc2ccccc21`: the Potency was over 20.6 µM.

With `CC(C)(C)c1ccc(C(=O)C=[N+]=[N-])cc1`, the Potency was over 20.6 µM.

For `CSc1nc(N)nc(SCC(=O)OC(C)C)c1C#N`, the Potency was over 20.6 µM.

As for `CCCOc1ccc(N2C(=O)CC(N(CCC)C(=O)CCC(=O)O)C2=O)cc1` (stereo not given), the Potency is over 20.6 µM.

For the compound `COc1ccc(Oc2nc3c(c(=O)n(C)c(=O)n3C)n2Cc2cccc(OC)c2)cc1`, the Potency is over 20.6 µM.

In the case of `CCOC(=O)CCNc1n[nH]c(=O)[nH]c1=O`, the Potency is over 20.6 µM.

As to `Nc1nc2n(n1)C(c1ccc(F)cc1)CC(c1ccc(F)cc1)N2` (stereo not given), the Potency was over 20.6 µM.

With `COc1ccccc1N1CCN(CCOc2c(OC)cccc2OC)CC1`, the Potency is over 20.6 µM.

As to `CC1(C)CC(=O)C2=C(C1)OC(N)=C(C#N)[C@@]21C(=O)N(CC(N)=O)c2ccccc21`, the Potency is over 20.6 µM.

On to `CC1(c2ccco2)NC(=O)NC1=O` (stereo not given), for which the Potency was over 20.6 µM.

In the case of `COC(=O)c1cc(Br)c(=O)n(Cc2ccco2)c1`, the Potency was over 20.6 µM.

Regarding `CCc1cc2c(=O)c(-c3cscn3)coc2c(CN(C)C)c1O`, the Potency is over 20.6 µM.

For `COc1cc(C)nc(Oc2ccc(OCCOc3ccc(C)cc3)nn2)n1`, the Potency is over 20.6 µM.

For `Cc1cc(=O)oc(C)c1C(=O)NCCC1=CCCCC1`, the Potency is over 20.6 µM.

For `O=C(CC(c1ccco1)S(=O)(=O)c1ccccc1)c1ccc(F)cc1` (stereo not given), the Potency was over 20.6 µM.

Turning to `COc1ccc(-c2nn3c(-c4ccccn4)nnc3s2)cc1OC`, the Potency was over 20.6 µM.

With `Nc1nc(NC(=O)Cc2ccccc2)nn1-c1ccccc1`, the Potency was over 20.6 µM.

On to `CSc1nc2[nH]c3c(c2c2nncn12)CC(C)(C)OC3`, for which the Potency was over 20.6 µM.

With `Cn1c(=O)[nH]c2cc(Cl)cnc21`, the Potency is over 20.6 µM.

Take `CCCOc1ccc(C2/C(=C(/O)c3ccccc3)C(=O)C(=O)N2CCCN(C)C)cc1OC` (stereo not given): the Potency is over 20.6 µM.

In the case of `CCCc1cc(NCCN2CCOCC2)n2c(nc3ccccc32)c1C#N`, the Potency is over 20.6 µM.

Consider `CCNc1sc(C(=O)c2cccs2)c(N)c1C#N`, for which the Potency was over 20.6 µM.

As to `O=C1C2ON(c3ccccc3)C(c3ccncc3)C2C(=O)N1c1ccc(Br)cc1` (stereo not given), the Potency was over 20.6 µM.

With `CC1=CC=CN2CC(O)CN=C12` (stereo not given), the Potency is over 20.6 µM.

For the compound `CCOC(=O)CNC(=O)CNC(=O)c1ccc(OCC(C)C)cc1`, the Potency was over 20.6 µM.

For the compound `Cc1cc(=O)oc(C)c1C(=O)NCCc1ccccc1`, the Potency was over 20.6 µM.

As to `Cc1ccc(N2CN=c3s/c(=C\c4cccnc4)c(=O)n3C2)cc1`, the Potency was over 20.6 µM.

For the compound `Cn1c(=O)c2c(nc(OCc3cccnc3)n2Cc2ccccc2)n(C)c1=O`, the Potency was over 20.6 µM.

`CCNC(=O)COn1c(SCC(=O)NCC)nc2ccccc2c1=O`: the Potency is over 20.6 µM.

For the compound `COc1ccc(C2=CC(c3cccc(OC)c3)n3nnnc3N2)cc1` (stereo not given), the Potency is over 20.6 µM.

For the compound `CN1C(=S)SC(N(O)C(=O)Nc2ccccc2)C1(C)C` (stereo not given), the Potency is over 20.6 µM.

With `COc1cc(C(=O)Nc2nccs2)cc(OC)c1OC`, the Potency is over 20.6 µM.

On to `COc1ccc(OC)c(C2=Nn3c(nnc3-c3ccco3)SC2)c1`, for which the Potency is over 20.6 µM.

For `COc1ccccc1-n1c(N)c(C(=O)NCC2CCCO2)c2nc3ccccc3nc21` (stereo not given), the Potency is over 20.6 µM.

With `C=CCNc1nc(-c2cccc(OC)c2O)nc2ccccc12`, the Potency is over 20.6 µM.

With `Cc1nc(NCc2ccccc2)c(C(N)=O)c2c1COC(C)(C)C2`, the Potency is over 20.6 µM.

Take `CCCOc1cccc(C2/C(=C(/O)c3ccc(F)cc3)C(=O)C(=O)N2CCN(C)C)c1` (stereo not given): the Potency was over 20.6 µM.
